# Several values for one entry are separate records, joined by “and”; a condition that tells them apart may be missing. Equal entries are not always repeated. Results filed as inconclusive are left out. Where a call stands in place of a potency, no number is given. Unmarked numbers belong to inactive results. Activity calls are given as the source filed them. The call rests on the fitted dose curve; in most records, active means well fitted curve in the direction sought with a large enough effect in the repeat runs; inconclusive means weak or mixed curves; inactive means no such curve, though single readings can be large; an effect the other way counts as inactive or inconclusive.
# Key:
# [1] = qHTS RealTime-Glo MT Cell Viability Assay in HEK293 cells - 16 hour (AID 1224872); further: nearly all actives have a fitted effect of over 50% in size; further: potency means the concentration at half of the fitted maximal effect; on activity change, negative = cytotoxicity: top concentration of the series differs between compounds
# Outline: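 Reads taken at 0, 8, 16, 24, 32 and 40 h from the same wells. HEK293 cells (600/well) carried RealTime-Glo reagents from seeding, with compound added after a 5 h settle at 37 C.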
# [2] = qHTS RealTime-Glo MT Cell Viability Assay in HepG2 cells - 8 hour (AID 1224873); further: nearly all actives have a fitted effect of over 55% in size; further: potency means the concentration at half of the fitted maximal effect
# Outline: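 HepG2 cells mixed with RealTime-Glo MT reagents (NanoLuc plus cell-permeant prosubstrate) were seeded at 600 cells/well, incubated 5 h at 37 C/5% CO2, then pinned with compounds in DMSO; nonlytic luminescence tracked viability during 40 h treatment.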
# [3] = qHTS RealTime-Glo MT Cell Viability Assay in HEK293 cells - 40 hour (AID 1224874); conditions: RealTime-Glo luminescence; max response: hits give low values; further: nearly all actives have a fitted effect of over 50% in size; further: potency means the concentration at half of the fitted maximal effect
# Outline: (§1)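 Real-time viability in HEK293: signal arises when living cells convert a prosubstrate for NanoLuc in the medium, so luminescence tracks viable cell number. Compound (23 nL, DMSO) added 5 h post-seeding; kinetic reads at 0–40 h, 37 C.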
# [4] = A CellTox Green Cytotoxicity Assay to monitor cytotoxicity in HEK293 cells - 24 hour (AID 1224875); further: nearly all actives have a fitted effect of over 45% in size; further: potency means the concentration at half of the fitted maximal effect; on activity change: series mostly up to about 77 µM
# Outline: (§2)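 Cells (HEK293, 600/well) and dye reagent are dispensed together. After 5 h at 37 C, 23 nL compound is pinned in. Plates stay at 37 C for 40 h with fluorescence read at 0h, 8h, 16h, 24h, 32h and 40h.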
# [5] = A CellTox Green Cytotoxicity Assay to monitor cytotoxicity in HepG2 cells - 16 hour (AID 1224876); further: nearly all actives have a fitted effect of over 45% in size; further: potency means the concentration at half of the fitted maximal effect
# Outline: (§3)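 Cells and non-lytic dye reagent are dispensed together (600 HepG2 cells/well) and incubated 5 h before DMSO compound transfer. Kinetic fluorescence is then recorded in the same wells during 40 h at 37 C.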
# [6] = A CellTox Green Cytotoxicity Assay to monitor cytotoxicity in HepG2 cells - 40 hour (AID 1224879); further: nearly all actives have a fitted effect of over 40% in size; further: potency means the concentration at half of the fitted maximal effect
# Outline: as §3
# [7] = qHTS RealTime-Glo MT Cell Viability Assay in HEK293 cells - 0 hour (AID 1224880); further: top concentration of the series differs between compounds; nearly all actives have a fitted effect of over 45% in size
# Outline: as §1
# [8] = A CellTox Green Cytotoxicity Assay to monitor cytotoxicity in HEK293 cells - 32 hour (AID 1224881); further: nearly all actives have a fitted effect of over 40% in size; further: potency means the concentration at half of the fitted maximal effect
# Outline: as §2
# [9] = A CellTox Green Cytotoxicity Assay to monitor cytotoxicity in HepG2 cells - 24 hour (AID 1224878); further: nearly all actives have a fitted effect of over 45% in size; further: potency means the concentration at half of the fitted maximal effect
# Outline: as §3
# [10] = qHTS RealTime-Glo MT Cell Viability Assay in HepG2 cells - 32 hour (AID 1224877); further: nearly all actives have a fitted effect of over 55% in size; further: potency means the concentration at half of the fitted maximal effect
# Outline: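 HepG2 suspension premixed with RealTime-Glo reagents is plated at 600 cells per well and left 5 h at 37 C/5% CO2. Compounds in DMSO then go in, and bioluminescence reflecting viable cell number is recorded over 40 h.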
structure (smiles),measurement,setting,value
CCCCN(CCCC)CCC(O)c1cc2c(Cl)cc(Cl)cc2c2cc(C(F)(F)F)ccc12 (configuration not stated),Potency,[1],inactive
same,Potency,[2],inactive
same,max response,[3],-17.9%
same,Potency,[4],inactive
same,Potency,[5],inactive
same,Potency,[6],23.9 µM (active)
same,Potency,[7],inactive
same,Potency,[8],inactive
CCCCCCCC(OC)OC,Potency,[1],inactive
same,Potency,[2],inactive
same,max response,[3],5.48%
same,Potency,[4],inactive
same,Potency,[5],inactive
same,Potency,[9],inactive
same,Potency,[6],inactive
same,Potency,[7],inactive
same,Potency,[8],inactive
O=S(=O)(O)c1cc(S(=O)(=O)O)c2ccc3c(S(=O)(=O)O)cc(S(=O)(=O)O)c4ccc1c2c43,"activity change, negative = cytotoxicity",[1],1.53% [at 15.8 µM]
same,"viability change, negative = cytotoxic",[2],0.921% [at 15.8 µM]
same,max response,[3],2.05%
same,activity change,[4],"-0.396% [at 15.8 µM, hits give high values]"
same,"activity change, negative = cytotoxic",[10],5.28% [at 15.8 µM]
same,cytotoxicity,[9],-8.46% [at 15.8 µM]
same,cytotoxicity increase,[6],-11.4% [at 15.8 µM]
same,"activity change, negative = cytotoxicity",[7],3.1% [at 15.8 µM]
same,cytotoxicity increase,[8],-1.7% [at 15.8 µM]
C=CCCCCCCC=C,Potency,[1],inactive
same,Potency,[2],inactive
same,max response,[3],0.211%
same,Potency,[4],inactive
same,Potency,[5],inactive
same,Potency,[9],inactive
same,Potency,[6],inactive
same,Potency,[7],inactive
same,Potency,[8],inactive
CC(COC(=O)c1ccccc1)OC(=O)c1ccccc1 (configuration not stated),Potency,[1],inactive
same,Potency,[2],inactive
same,max response,[3],-5.23%
same,Potency,[4],inactive
same,Potency,[10],inactive
same,Potency,[9],inactive
same,Potency,[6],inactive
same,Potency,[7],inactive
same,Potency,[8],inactive
CCCCCCCCCCCCCc1ccccc1,Potency,[1],inactive
same,Potency,[2],inactive
same,max response,[3],-7.71%
same,Potency,[4],inactive
same,Potency,[10],inactive
same,Potency,[9],inactive
same,Potency,[6],inactive
same,Potency,[7],inactive
same,Potency,[8],inactive
Cc1c(C(=O)O)cccc1[N+](=O)[O-],Potency,[1],inactive
same,Potency,[2],inactive
same,max response,[3],-5.1%
same,Potency,[4],inactive
same,Potency,[10],inactive
same,Potency,[9],inactive
same,Potency,[6],inactive
same,Potency,[7],inactive
same,Potency,[8],inactive
O=C1OC(=O)c2cccc3cccc1c23,Potency,[1],inactive
same,Potency,[2],inactive
same,max response,[3],-9.96%
same,Potency,[4],inactive
same,Potency,[5],inactive
same,Potency,[9],inactive
same,Potency,[6],inactive
same,Potency,[7],inactive
same,Potency,[8],inactive
CNC(=S)NN,Potency,[1],inactive
same,Potency,[2],inactive
same,Potency,[3],19.5 µM (active)
same,Potency,[4],inactive
same,Potency,[10],inactive
same,Potency,[9],inactive
same,Potency,[7],inactive
same,Potency,[8],inactive
COc1cc(C=C2CCC/C(=C\c3ccc(O)c(OC)c3)C2=O)ccc1O,Potency,[1],21.3 µM (active)
same,Potency,[2],inactive
same,Potency,[3],21.3 µM (active)
same,Potency,[4],inactive
same,Potency,[10],23.9 µM (active)
same,Potency,[9],23.9 µM (active)
same,Potency,[6],21.3 µM (active)
same,Potency,[8],inactive
COC(=O)NCCC[Si](OC)(OC)OC,Potency,[1],inactive
same,Potency,[2],inactive
same,max response,[3],15.5%
same,Potency,[4],inactive
same,Potency,[10],inactive
same,Potency,[9],inactive
same,Potency,[6],inactive
same,Potency,[7],inactive
same,Potency,[8],inactive
CC(=O)Nc1ccc(O)cc1,Potency,[1],inactive
same,Potency,[2],inactive
same,max response,[3],7.7% and -11.8% and 15.1%
same,Potency,[4],inactive
same,Potency,[5],inactive
same,Potency,[9],inactive
same,Potency,[6],inactive
same,Potency,[7],inactive
same,Potency,[8],inactive
CSc1ccc2c(c1)N(CCC1CCCCN1C)c1ccccc1S2 (configuration not stated),Potency,[1],17.3 µM (active)
same,Potency,[2],54.7 µM (active) and 23.9 µM (active)
same,Potency,[3],15.4 µM (active)
same,Potency,[4],24.4 µM (active)
same,Potency,[5],54.7 µM (active) and 26.8 µM (active)
same,Potency,[9],38.7 µM (active) and 23.9 µM (active)
same,Potency,[6],34.5 µM (active) and 23.9 µM (active)
same,Potency,[8],30.8 µM (active)
CC(NCCC(c1ccccc1)c1ccccc1)c1ccccc1 (configuration not stated),Potency,[1],21.3 µM (active)
same,Potency,[2],21.3 µM (active)
same,Potency,[3],16.9 µM (active)
same,Potency,[4],21.3 µM (active)
same,Potency,[10],23.9 µM (active)
same,Potency,[6],15.1 µM (active)
same,Potency,[8],21.3 µM (active)
CN1[C@@H]2CC[C@H]1CC(OC(=O)C(CO)c1ccccc1)C2 (some centres not stated),Potency,[1],inactive
same,Potency,[2],inactive
same,max response,[3],-0.934% and 16.5%
same,Potency,[4],inactive
same,Potency,[10],inactive
same,Potency,[9],inactive
same,Potency,[6],inactive
same,Potency,[7],inactive
same,Potency,[8],inactive
NC(=O)c1ccccc1N,Potency,[1],inactive
same,Potency,[2],inactive
same,max response,[3],-1.93%
same,Potency,[4],inactive
same,Potency,[10],inactive
same,Potency,[9],inactive
same,Potency,[6],inactive
same,Potency,[7],inactive
same,Potency,[8],inactive
CC(C)(c1cc(Br)c(OCCO)c(Br)c1)c1cc(Br)c(OCCO)c(Br)c1,Potency,[1],17 µM (active)
same,Potency,[2],inactive
same,Potency,[3],12 µM (active)
same,Potency,[4],inactive
same,Potency,[9],inactive
same,Potency,[7],inactive
same,Potency,[8],inactive
CC1=CCC(=O)O1,Potency,[1],inactive
same,Potency,[2],inactive
same,max response,[3],8.04%
same,Potency,[4],inactive
same,Potency,[5],inactive
same,Potency,[9],inactive
same,Potency,[6],inactive
same,Potency,[7],inactive
same,Potency,[8],inactive
CC1=CP(=O)(c2ccccc2)CC1 (configuration not stated),Potency,[1],inactive
same,Potency,[2],inactive
same,max response,[3],9.74%
same,Potency,[4],inactive
same,Potency,[10],inactive
same,Potency,[7],inactive
C[Si](C)(C)Cl,Potency,[1],inactive
same,Potency,[2],inactive
same,max response,[3],8.44%
same,Potency,[4],inactive
same,Potency,[5],inactive
same,Potency,[9],inactive
same,Potency,[6],inactive
same,Potency,[7],inactive
same,Potency,[8],inactive
CCN=C1C=CC(=C(c2ccc(N(CC)CC)cc2)c2ccc(N(CC)CC)cc2)c2ccccc21,Potency,[1],13.7 µM (active)
same,Potency,[2],19.4 µM (active)
same,Potency,[3],5.46 µM (active)
same,Potency,[4],19.4 µM (active)
same,Potency,[10],19.4 µM (active)
same,Potency,[9],17.3 µM (active)
same,Potency,[6],19.4 µM (active)
same,Potency,[8],13.7 µM (active)
